Measurements taken from PubChem BioAssay.
For some assays here: Potency and affinity values are given separately. The source made the active and inactive calls.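 The calls were made as follows, unless noted: active = calcium signal rise above buffer-control mean plus 5 SD in both duplicates, and also a hit in the primary screen; inactive = the rest.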

Assays:
[1] = tested on: TRPC4 beta (transient receptor potential cation channel C4), mouse; test: TRPC4 cation channel opening, retest – cell-based, Fluo4 calcium, HEK293 TRPC4beta/mu-opioid, duplicates, 10 µM, confirmation (AID 2426;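 active = fluorescence ratio normalized to control raised more than 50% in primary screen plus both repeat runs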); conditions: Fluo4 calcium fluorescence, at 10 µM; active compounds read high
[2] = tested on: transient receptor potential cation channel C4 beta (TRPC4), mouse; test: TRPC4 cation channel opening, second retest – cell-based, second round, Fluo4, HEK293 TRPC4beta/mu-opioid, 1 µM, confirmation (AID 2461;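 active = primary screen active and over 50% activation in each of two duplicate runs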); conditions: Fluo4 calcium fluorescence, at 1 µM; active compounds read high
[3] = tested on: TRPC4 (transient receptor potential cation channel C4 beta), mouse; test: potentiation of DAMGO EC20 TRPC4 response – cell-based, second round, Fluo-4, HEK293 TRPC4beta/mu-opioid, 1 µM, confirmation (AID 2554;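 active = primary screen hit whose fluorescence ratio, in both repeats, exceeds the weak agonist control mean by 3 SD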); conditions: DAMGO EC20, Fluo-4 calcium flux, at 1 µM; active compounds read high
[4] = tested on: TRPC4 beta (transient receptor potential cation channel C4), mouse; test: potentiation of DAMGO EC20 TRPC4 response – cell-based, Fluo-4, HEK293 TRPC4beta/mu-opioid, confirmation (AID 2555;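 active = primary screen hit whose calcium fluorescence ratio, in both repeats, exceeds the weak agonist control mean by 3 SD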); conditions: DAMGO EC20, Fluo-4 calcium flux, at 10 µM; active compounds read high
[5] = target: Short transient receptor potential channel 4 (Mus musculus) (UniProt Q9QUQ5); test: blockers of DAMGO-evoked TRPC4 calcium flux – cell-based, Fluo4, HEK293 TRPC4beta/mu-opioid, confirmation (AID 2636;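 active = calcium signal cut by more than 3 SD below the full-agonist control yet still positive, in both repeats and the earlier primary screen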); conditions: at 10 µM; active compounds read high
[6] = target: Short transient receptor potential channel 4 (Mus musculus) (UniProt Q9QUQ5); test: blockers of DAMGO-evoked TRPC4 calcium flux – cell-based, second round, Fluo4, HEK293 TRPC4beta/mu-opioid, 1 µM, confirmation (AID 2637;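 active = calcium signal ratio cut to more than 3 SD under the fully stimulated control mean yet still positive, in both repeats and the primary screen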); conditions: at 1 µM; active compounds read high
[7] = target: Short transient receptor potential channel 4 (Mus musculus) (UniProt Q9QUQ5); test: calcium entry via TRPC4 opening agents – cell-based, HEK293 TRPC4/mu-opioid, Fluo-4 calcium, dose response (AID 434937;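 active = primary screen activator hit with a dose response curve and TRPC4 channel activation at any tested dose; inactive = no activation, no dose response, or not a primary hit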)
[8] = target: Short transient receptor potential channel 4 (Mus musculus) (UniProt Q9QUQ5); test: potentiation of DAMGO-evoked TRPC4 calcium signal – cell-based, HEK293 TRPC4/mu-opioid, Fluo-4 calcium, EC20 DAMGO, dose response (AID 434941;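 active = earlier screen potentiator hit that boosts the TRPC4 ion channel at some dose, with a dose response; inactive = no potentiation, no dose response, or not a prior hit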;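 also: calcium entry triggered by an EC20 dose of DAMGO at the co-expressed mu-opioid receptor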)
[9] = target: Short transient receptor potential channel 4 (Mus musculus) (UniProt Q9QUQ5); test: block of DAMGO-driven TRPC4 calcium entry – cell-based, HEK293 TRPC4/mu-opioid, Fluo-4 calcium, dose response (AID 434942;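 active = primary screen inhibitor hit that blocks the TRPC4 channel at some tested dose, yielding a dose curve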)
[10] = target: Short transient receptor potential channel 6 (Mus musculus) (UniProt Q61143); test: TRPC6 blockade by TRPC4 inhibitor hits – cell-based, HEK293, membrane potential dye, duplicate, selectivity assay for TRPC4 inhibitor project, confirmation (AID 434948;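 active = active in primary screen and both duplicates, each dropping signal beyond three positive-control SD with fluorescence still positive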); conditions: HEK293 TRPC6, membrane potential dye fluorescence, at 10 µM, stimulated with maximal-effect acetylcholine; active compounds read high
[11] = target: Short transient receptor potential channel 6 (Mus musculus) (UniProt Q61143); test: TRPC6 opening by TRPC4 activator hits – cell-based, HEK293, membrane potential dye, duplicate, selectivity assay for TRPC4 activator project, confirmation (AID 434950;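 active = membrane potential signal rise above negative control mean plus 3 SD in both duplicates, also active in the earlier TRPC4 screen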); conditions: HEK293 TRPC6, membrane potential fluorescence, at 10 µM; activation: active compounds read high; outcome: activation
[12] = target: Short transient receptor potential channel 6 (Mus musculus) (UniProt Q61143); test: positive modulators of mouse TRPC6 channel – HEK293 cells, membrane potential dye, duplicate, selectivity assay for TRPC4 potentiator project, confirmation (AID 434952;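 active = compound raising the membrane signal above positive-control mean plus 3 SD in both repeats, and a primary screen hit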); conditions: HEK293 TRPC6, membrane potential dye fluorescence, at 10 µM, maximal acetylcholine added after compound; active compounds read high
[13] = target: Short transient receptor potential channel 4 (Mus musculus) (UniProt Q9QUQ5); test: calcium flux activators in TRPC4/5HT1a cells, counter-screen for TRPC4 activator project, cell-based, second counter screen, HEK293 TRPC4/5HT1a, Fluo-4 (AID 434977); conditions: Fluo-4 calcium flux, at 10 µM; active compounds read high
[14] = serotonin-gated TRPC4 signal block – cell-based, second counter screen, HEK293 TRPC4/5HT1a, Fluo-4, counter-screen for TRPC4 inhibitor project, confirmation (AID 434978;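 active = primary screen active whose calcium signal fell more than 3 SD beyond the full-serotonin control mean in both duplicate plates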;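 also: serotonin given first at submaximal then at maximal dose after compound preincubation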); conditions: Fluo-4 calcium flux, at 10 µM, serotonin added to trigger calcium flux; active compounds read high
[15] = tested on: TRPC4 (mouse), co-expressed with 5HT1a in HEK293; test: enhancement of serotonin-evoked TRPC4 response – cell-based, second counter screen, HEK293 TRPC4/5HT1a, Fluo-4, counter-screen for TRPC4 potentiator project, confirmation (AID 434979;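 active = signal rise over 3 SD above mean of control wells given weak agonist, in both repeats and first screen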); conditions: Fluo-4 calcium flux, at 10 µM, serotonin added at its EC20 dose; active compounds read high
[16] = nonspecific calcium rise without TRPC4 – cell-based, HEK293 mu-opioid receptor line, counter-screen for TRPC4 activator project, confirmation (AID 449723;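 active = hit in primary screen, with calcium signal over 5 SD above buffer well mean in both duplicates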;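 also: counter screen cells carry the mu-opioid receptor alone and lack TRPC4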); conditions: HEK293 mu-opioid cells, Fluo-4 calcium fluorescence, at 10 µM; active compounds read high
[17] = nonspecific potentiation of DAMGO calcium response – cell-based, HEK293 mu-opioid receptor line, counter-screen for TRPC4 allosteric potentiator project, confirmation (AID 449724;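 active = calcium signal rise more than 3 SD above the low-dose agonist control mean, in both duplicate plates and the primary screen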); conditions: HEK293 mu-opioid receptor cells, Fluo-4 calcium flux, at 10 µM, compound added before EC20 DAMGO stimulus; active compounds read high

Sequence of Short transient receptor potential channel 6 (Mus musculus) (Q61143 whole entry, looked up): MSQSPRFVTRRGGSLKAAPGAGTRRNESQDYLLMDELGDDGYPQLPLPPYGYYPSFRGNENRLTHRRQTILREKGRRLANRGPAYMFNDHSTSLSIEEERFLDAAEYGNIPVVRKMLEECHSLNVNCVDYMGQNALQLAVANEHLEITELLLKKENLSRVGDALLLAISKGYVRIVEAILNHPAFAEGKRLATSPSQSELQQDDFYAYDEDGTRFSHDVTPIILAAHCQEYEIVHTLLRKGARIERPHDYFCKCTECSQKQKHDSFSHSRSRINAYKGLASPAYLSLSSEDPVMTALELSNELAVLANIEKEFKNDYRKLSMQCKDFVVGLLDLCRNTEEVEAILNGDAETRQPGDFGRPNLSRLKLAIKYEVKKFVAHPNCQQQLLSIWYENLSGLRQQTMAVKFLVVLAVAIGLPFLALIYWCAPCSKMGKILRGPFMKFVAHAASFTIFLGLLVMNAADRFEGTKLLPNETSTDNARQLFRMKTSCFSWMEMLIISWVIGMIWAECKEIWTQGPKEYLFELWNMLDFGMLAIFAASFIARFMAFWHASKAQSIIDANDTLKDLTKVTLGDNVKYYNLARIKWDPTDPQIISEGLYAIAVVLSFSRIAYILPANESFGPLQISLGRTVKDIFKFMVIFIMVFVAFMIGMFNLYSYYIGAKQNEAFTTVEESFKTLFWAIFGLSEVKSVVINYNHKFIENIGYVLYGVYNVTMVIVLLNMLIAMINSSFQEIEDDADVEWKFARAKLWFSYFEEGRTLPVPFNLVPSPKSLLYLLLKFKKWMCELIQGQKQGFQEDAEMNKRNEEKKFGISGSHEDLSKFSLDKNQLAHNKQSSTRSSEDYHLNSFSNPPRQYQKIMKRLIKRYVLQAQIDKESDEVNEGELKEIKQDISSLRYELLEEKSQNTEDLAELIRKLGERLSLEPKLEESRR
Sequence of Short transient receptor potential channel 4 (Mus musculus) (Q9QUQ5 whole entry, looked up): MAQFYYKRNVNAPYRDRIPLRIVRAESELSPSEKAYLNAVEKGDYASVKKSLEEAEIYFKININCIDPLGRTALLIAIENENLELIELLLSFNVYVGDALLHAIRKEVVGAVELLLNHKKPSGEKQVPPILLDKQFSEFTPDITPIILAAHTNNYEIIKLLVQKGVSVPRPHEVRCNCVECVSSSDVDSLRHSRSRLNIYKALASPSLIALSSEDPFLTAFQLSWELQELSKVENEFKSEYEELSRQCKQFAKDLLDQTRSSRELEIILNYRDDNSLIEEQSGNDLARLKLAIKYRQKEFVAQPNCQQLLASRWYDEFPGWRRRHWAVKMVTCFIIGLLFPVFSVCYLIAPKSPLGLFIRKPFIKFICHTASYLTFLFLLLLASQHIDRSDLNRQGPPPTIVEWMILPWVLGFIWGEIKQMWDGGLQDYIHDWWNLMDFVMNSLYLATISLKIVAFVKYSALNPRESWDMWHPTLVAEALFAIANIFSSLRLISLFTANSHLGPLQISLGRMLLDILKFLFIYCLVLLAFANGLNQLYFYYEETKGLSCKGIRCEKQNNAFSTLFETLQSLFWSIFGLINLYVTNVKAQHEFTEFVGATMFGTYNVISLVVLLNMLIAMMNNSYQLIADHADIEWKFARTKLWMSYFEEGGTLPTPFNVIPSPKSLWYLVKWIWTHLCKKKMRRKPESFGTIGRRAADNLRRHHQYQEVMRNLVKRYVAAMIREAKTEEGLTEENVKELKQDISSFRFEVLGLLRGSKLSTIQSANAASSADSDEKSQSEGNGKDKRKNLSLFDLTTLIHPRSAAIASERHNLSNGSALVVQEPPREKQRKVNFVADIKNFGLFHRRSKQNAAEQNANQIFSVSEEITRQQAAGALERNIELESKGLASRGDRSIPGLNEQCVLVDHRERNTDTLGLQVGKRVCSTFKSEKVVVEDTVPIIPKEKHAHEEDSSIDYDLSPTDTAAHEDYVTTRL

Compound	outcome [1]	outcome [2]	potentiation [3]	outcome [4]	outcome [5]	outcome [6]	outcome [7]	outcome [8]	outcome [9]	outcome [10]	outcome [11]	outcome [12]	outcome [13]	outcome [14]	outcome [15]	outcome [16]	outcome [17]	outcome [3]	potentiation [4]	potentiation [15]
CCN(CCO)Cc1csc2ccc(Br)cc12	inactive	inactive	12% (active)	inactive	inactive	inactive	inactive	inactive	inactive	inactive	inactive	inactive	inactive	inactive	inactive	inactive	inactive	–	–	–
C=CCn1c(=N)n(CC(O)COc2ccccc2OC)c2ccccc21 (centres undefined)	inactive	inactive	–	inactive	inactive	inactive	inactive	inactive	inactive	inactive	inactive	inactive	inactive	inactive	inactive	inactive	inactive	inactive	–	–
CCN1CCCC1CNCc1ccc(Cl)cc1Cl (centres undefined)	inactive	inactive	11% (active)	–	inactive	inactive	inactive	inactive	inactive	inactive	inactive	inactive	inactive	inactive	–	inactive	inactive	–	8% (active)	12.9% (active)
Cc1ccc(S(=O)(=O)NC(=O)N2CCN(Cc3c(F)cccc3Cl)CC2)cc1	inactive	inactive	–	inactive	inactive	inactive	inactive	inactive	inactive	inactive	inactive	inactive	inactive	inactive	–	inactive	inactive	inactive	–	15.3% (active)
Cc1cc(Br)cc(C)c1OCCCCN(C)C	inactive	inactive	23% (active)	inactive	inactive	inactive	inactive	inactive	inactive	inactive	inactive	inactive	inactive	inactive	–	inactive	inactive	–	–	23.5% (active)
Cc1cc(C)cc(N(CC(=O)Nc2ccc(C)cc2Cl)S(=O)(=O)c2c(C)[nH]c(=O)[nH]c2=O)c1	inactive	inactive	–	–	inactive	inactive	inactive	inactive	inactive	inactive	inactive	inactive	inactive	inactive	–	inactive	inactive	inactive	23% (active)	78.6% (active)
COc1ccc(/C=N/n2c(SC)nnc2-c2ccccc2)cc1C	inactive	inactive	–	–	inactive	inactive	inactive	inactive	inactive	inactive	inactive	inactive	inactive	inactive	–	inactive	inactive	inactive	9% (active)	20.6% (active)
